For 108 compounds, Potency results are on record in PubChem BioAssay AID504834 (National Center for Advancing Translational Sciences (NCATS), 2011).

Each structure is given as a SMILES string. The campaign covered roughly 320,000 compounds. About 22,000 (6.9%) were called active. Entries that show only a call come without a potency. Not shown: some 27% with an inconclusive outcome. The sample holds actives, similar compounds and a random draw of the others, so the mix is not that of the screen. Calls come from the whole dose curve; as a rule, active = well fitted inhibition curve with a large enough effect; inconclusive = small, poorly fitted or top-dose-only effect, or another doubt; inactive = no such curve, though single readings can be large or run the other way.
Potency is the fitted concentration of half-maximal effect.

A short description of the test: Primary qHTS for delayed death inhibitors of the malarial parasite plastid, 96 hour incubation. The following applies: P. falciparum luciferase reporter growth; series mostly up to 28.7 µM. The method in brief:
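Delayed-death screen, second-generation endpoint: infected erythrocytes, 2% hematocrit, 0.05% parasitemia final; 96 hours at 37 C, 5% CO2; luciferase detection reagent; luminescence decrease equals reduced growth.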
A general note: In qHTS, concentration-response curves come from the screen itself.
`COc1cccc(CNS(=O)(=O)c2cc3c(cc2C)n(C)c(=O)c(=O)n3C)c1`: the Potency entry was “inactive”.

For `COc1cccc(CNS(=O)(=O)c2csc(C(N)=O)c2)c1`, the Potency entry is “inactive”.

As to `CCOC(=O)C1CCN(S(=O)(=O)c2ccc3c(c2)N(C)C(=O)CC(=O)N3C)CC1`, the Potency result was “inactive”.

As for `CC(C)(O)C#Cc1ccc(CN2CCC(CO)(CCc3ccccc3)CC2)cc1`, the Potency result is “inactive”.

On to `CC(C)Cn1c(N)c(C(=O)COC(=O)C2CCCN2C(=O)c2cccs2)c(=O)n(C)c1=O` (stereo not drawn), for which the Potency entry was “inactive”.

Take `CC(=O)Nc1ccc(NC(=O)C(C)OC(=O)C2CC(=O)N(CCc3ccccc3)C2)cc1` (stereo not drawn): the Potency entry is “inactive”.

For the compound `CCOc1ccc(C(=O)Nc2cccc(SC)c2)cc1`, the Potency result was “inactive”.

Take `CCOC(=O)c1c(NC(=S)Nc2ccccc2C)sc2c1CCC2`: the Potency entry is “inactive”.

Consider `COC(=O)CC1=NN(c2ccccc2)C(=O)C1`, for which the Potency was 5.22 µM (active).

As for `O=C(O)CCn1c(O)c(C=C2N=c3ccccc3=N2)sc1=S`, the Potency is 4.65 µM (active).

In the case of `CCc1ccccc1NC(=O)NCCN1CCCCC1`, the Potency result was “inactive”.

Turning to `O=C(Nc1ccc(N2CCOCC2)c(Cl)c1)c1ccc(S(=O)(=O)N2CCOCC2)cc1`, the Potency result was “inactive”.

As for `CSCCC(NC(=O)c1ccc(Cl)cc1Cl)C(=O)NNC(=O)c1csc(N2CCOCC2)n1` (stereo not drawn), the Potency result was “inactive”.

With `O=C(NCC(=O)N(c1ccccc1)C(C(=O)NCC1CCCO1)c1ccccc1)c1cccs1` (stereo not drawn), the Potency result is “inactive”.

Consider `CCCCN(CC)C(=O)c1ccc2c(c1)OCO2`, for which the Potency result is “inactive”.

On to `Cc1cc(C)n(CCC(=O)N2CCN(S(=O)(=O)c3ccc(C)c(C)c3)CC2)n1`, for which the Potency result is “inactive”.

Consider `CCOC(=O)C1CCc2nc3ccccc3c(=O)n21` (stereo not drawn), for which the Potency result is “inactive”.

For `NC1=C([N+](=O)[O-])C(c2ccccc2)C2=C(CCCC2=O)O1` (stereo not drawn), the Potency entry was “inactive”.

Take `O=C(Cn1cnc2ccccc21)Nc1ccccc1-c1ccccc1`: the Potency entry is “inactive”.

For `COc1cc2c(cc1OC)C(c1ccccc1Br)NC(=O)C2` (stereo not drawn), the Potency result was “inactive”.

For `O=C(NCCN1C(=O)S/C(=C\c2cccnc2)C1=O)c1cccc(OC(F)F)c1`, the Potency result was “inactive”.

Take `COc1ccccc1C(=O)NC(=O)COC(=O)c1ccco1`: the Potency entry was “inactive”.

Regarding `CCOc1ccccc1N1CCN(C(=O)c2ccc3[nH]c(C)c(C)c3c2)CC1`, the Potency entry was “inactive”.

On to `CC1(C)Cc2cccc(OCC(=O)Nc3nccs3)c2O1`, for which the Potency entry is “inactive”.

Consider `Cc1no[n+]([O-])c1COc1ccccc1/C=C1\NC(=S)NC1=O`, for which the Potency is 10.4 µM (active).

For `COc1cccc(CNC(=O)C(=O)NCCC2CCCCN2S(=O)(=O)c2ccc(C)cc2)c1` (stereo not drawn), the Potency is 10.4 µM (active).

For `Cc1cc(C)c(S(=O)(=O)c2ccc(F)cc2C)c(=O)[nH]1`, the Potency entry was “inactive”.

As to `O=C(c1ccc(Cl)c(S(=O)(=O)N2CCCCC2)c1)N1CCCCCC1`, the Potency entry was “inactive”.

Take `Cc1[nH]c2ccccc2c1C(=O)C(C)Sc1nnc(C2CC2)o1` (stereo not drawn): the Potency was 4.15 µM (active).

For `COc1ccc(C[C@H](C(=O)O)N2C(=O)c3ccc(C(=O)O)cc3C2=O)cc1`, the Potency entry is “inactive”.

Consider `Cc1cc(O)c(C2(O)C(=O)Nc3ccccc32)cc1C` (stereo not drawn), for which the Potency result is “inactive”.

Take `Cc1cc(=O)oc2c(C(=O)c3ccccc3)c(OCC(N)=O)ccc12`: the Potency entry is “inactive”.

Turning to `CCc1ccc[n+](-c2nc([O-])sc2C=O)c1`, the Potency entry was “inactive”.

With `COc1ccc(NC(=O)C2CCCN(S(=O)(=O)c3cccc4cccnc34)C2)cc1OC` (stereo not drawn), the Potency was 10.4 µM (active).

Consider `Cc1ccc(OCC(=O)OC(C)CN(C)Cc2ccccc2)cc1` (stereo not drawn), for which the Potency result was “inactive”.

In the case of `COc1ccc(C2CC(c3cccs3)=NN2C(=O)CSc2nnc(N)s2)cc1OC` (stereo not drawn), the Potency is 10.4 µM (active).

As for `O=C(NC(Cc1ccccc1)C(=O)O)/C(=C\c1ccccc1)NC(=O)c1ccco1` (stereo not drawn), the Potency entry was “inactive”.

For `Cc1cnc(C)c(N2CCN(C(=O)C3CCC(=O)N(CCc4cccc(F)c4)C3)CC2)n1` (stereo not drawn), the Potency is 14.7 µM (active).

In the case of `COc1cccc(N(CC(=O)NC2CCCCCC2)S(=O)(=O)c2ccccc2)c1`, the Potency is 13.1 µM (active).

On to `Cc1ccc(CN2C(=O)CCC2C(=O)NCCCN2CCCCC2C)cc1` (stereo not drawn), for which the Potency entry was “inactive”.

Consider `CN(CC(=O)NCc1ccncc1)S(=O)(=O)c1ccc(Br)cc1`, for which the Potency entry was “inactive”.

Regarding `N#C/C=C/N1CCN(Cc2ccc3c(c2)OCO3)CC1`, the Potency entry is “inactive”.

In the case of `CCOC(=O)C1CCN(c2ncnc3c2c(-c2ccccc2)cn3-c2ccc(C)cc2)CC1`, the Potency entry is “inactive”.

Regarding `COC(=O)c1ccccc1OCC(=O)N1CCN(c2ccc(Cl)cc2)CC1`, the Potency entry is “inactive”.

With `O=C1NCCn2nc3ccccc3c21`, the Potency entry is “inactive”.

In the case of `COc1ccc(OC)c(N=Cc2c(O)[nH]c3ccccc23)c1`, the Potency result was “inactive”.

Consider `COc1ccc(CC(=O)Nc2cc(S(=O)(=O)N3CCCCC3)ccc2N2CCN(C)CC2)cc1`, for which the Potency was 6.57 µM (active).

In the case of `COC(=O)c1cc(OCC(=O)NC2CCCc3ccccc32)cc(C(=O)OC)c1` (stereo not drawn), the Potency entry is “inactive”.

Take `CCc1cc(C(=O)Nc2nnc(C3CC3)s2)sc1C`: the Potency entry is “inactive”.

`CCOC(=O)c1c(NC(=O)CSc2nnc(Cc3csc(N)n3)n2C)sc(C)c1C`: the Potency result was “inactive”.

Consider `Cc1cc(=O)oc2c(C)c(OCC(=O)N3CCN(Cc4ccc5c(c4)OCO5)CC3)ccc12`, for which the Potency entry is “inactive”.

In the case of `C=CCn1c(=O)c(C(=O)Nc2ncccc2O)c(O)c2ccccc21`, the Potency result was “inactive”.

On to `CCn1c(=O)c(=O)n(CC)c2cc(N3CCCCC3)c(NC(=O)c3ccc(Cl)cc3)cc21`, for which the Potency result is “inactive”.

`CCOC(=O)C1CCN(Cc2nnc(-c3cccc(Br)c3)o2)CC1`: the Potency entry is “inactive”.

For `CCOC(=O)c1sc(NC(=O)COc2ncnc3ccccc23)c(C(=O)OCC)c1C`, the Potency entry was “inactive”.

With `CCOC(=O)COc1ccc([N+](=O)[O-])cc1`, the Potency is 0.415 µM (active).

For `CCC(=O)Nc1cc(C(F)(F)F)ccc1N1CCCC1`, the Potency result was “inactive”.

Consider `O=[N+]([O-])c1cccc2ncccc12`, for which the Potency result was “inactive”.

Take `N#Cc1cccc(CN2CCC(=O)N(CCO)CC2)c1`: the Potency result is “inactive”.

For the compound `Cc1n[nH]c(C)c1S(=O)(=O)N1CCCC(C(=O)Nc2ccc(Br)cc2)C1` (stereo not drawn), the Potency result is “inactive”.

With `O=C1CCC([N+](=O)[O-])C(c2ccccc2Br)N1` (stereo not drawn), the Potency entry is “inactive”.

On to `COc1ccc(-c2nnc3n2CCCCC3)cc1`, for which the Potency entry was “inactive”.

For `CC(C)c1cc(CN2CCOCC2)cc(C(C)C)c1O`, the Potency was 10.4 µM (active).

For the compound `Cn1nnnc1SCC(=O)Nc1nc2ccccc2s1`, the Potency result is “inactive”.

On to `O=C(O)CC/C(=C\c1cc2c(cc1Br)OCO2)c1nc2ccccc2s1`, for which the Potency result was “inactive”.

On to `Cc1ccc(C2=NN(C(=O)CSc3nc(N)cc(N)n3)C(c3ccco3)C2)cc1` (stereo not drawn), for which the Potency result is “inactive”.

Turning to `Cn1cc(CCC(=O)N2CCCC(C(=O)c3ccc(C(C)(C)C)cc3)C2)cn1` (stereo not drawn), the Potency entry was “inactive”.

With `Cc1cc(=O)oc2c1ccc1ccccc12`, the Potency entry was “inactive”.

Turning to `CC(=O)N1CCN(C(=O)c2cc(-c3ccc(C)o3)nc3ccccc23)CC1`, the Potency entry was “inactive”.

Regarding `CN(CC1CCCO1)S(=O)(=O)c1ccc(C(=O)Nc2ccc(F)cc2)cc1` (stereo not drawn), the Potency result was “inactive”.

As to `CCOC(=O)CSc1nnc(NC(=O)C2CC(=O)N(c3ccc(F)cc3)C2)s1` (stereo not drawn), the Potency is 14.7 µM (active).

For `O=C(Nc1ccc(NC(=O)c2ccc3c(c2)OCO3)cc1)c1cccc(Cl)c1`, the Potency result is “inactive”.

`C/C(=N\NC(=O)c1cc(-c2ccc(O)cc2)nc2ccccc12)c1cccnc1`: the Potency was 9.28 µM (active).

For the compound `Cc1ccc(C2CC(c3cccc(NS(C)(=O)=O)c3)=NN2S(C)(=O)=O)cc1` (stereo not drawn), the Potency entry is “inactive”.

As to `COc1ccc(S(=O)(=O)N(CC(=O)N/N=C/c2ccc(C(=O)O)cc2)Cc2ccccc2)cc1OC`, the Potency result was “inactive”.

Consider `Cc1ccc(-c2nn(-c3ccccc3)cc2C(=O)NCCCN2CCCC2=O)cc1`, for which the Potency result is “inactive”.

On to `CCCc1cc(=O)[nH]c(SCC(=O)Nc2sc3c(c2C#N)CCCC3)n1`, for which the Potency entry is “inactive”.

Turning to `Cc1cccc(N2CCN(C(=O)CCS(=O)(=O)c3ccc4c(c3)NC(=O)C(C)S4)CC2)c1C` (stereo not drawn), the Potency entry was “inactive”.

For `Cn1c(-c2ccc(C(F)(F)F)cc2)cc2onc(-c3ccccc3)c2c1=O`, the Potency result is “inactive”.

In the case of `O=S(=O)(NCC1CC1)c1ccc(F)c(Cl)c1`, the Potency entry is “inactive”.

Consider `Cc1ccc(S(=O)(=O)N(CCCN(C)C)Cc2ccc3c(c2)OCO3)cc1`, for which the Potency result is “inactive”.

Take `O=C(COC(=O)Cc1ccccc1F)NCCc1ccccc1`: the Potency result is “inactive”.

As to `O=S(=O)(c1ccccc1)c1nc(-c2ccccc2)oc1NCCCN1CCOCC1`, the Potency entry is “inactive”.

Regarding `CC(C)(C)c1ccc(CN2C(=O)c3ccccc3S2(=O)=O)cc1`, the Potency entry is “inactive”.

Take `Cc1cc(N2CCCC2)n2nc(C)c(-c3ccccc3)c2n1`: the Potency entry was “inactive”.

Turning to `O=C(CCCCCNC(=O)c1ccccc1)N/N=C/c1ccccc1`, the Potency is 1.47 µM (active).

For the compound `CCC(=O)Nc1cccc(C2=NOC3(C2)C[C@@H](C(N)=O)N(C(=O)c2cc([N+](=O)[O-])cc([N+](=O)[O-])c2C)C3)c1` (stereo partly drawn), the Potency is 0.0657 µM (active).

Take `CC(=O)N1c2ccc(S(=O)(=O)N3CCC(C(=O)NC4CCCCC4C)CC3)cc2CC1C` (stereo not drawn): the Potency entry is “inactive”.

In the case of `CCc1noc(C)c1C(=O)Oc1ccc(N(C)S(=O)(=O)c2ccc(C)c(C)c2)cc1`, the Potency result was “inactive”.

`N#C/C(=C/c1ccc(Cl)cc1)NC(=O)c1ccccc1`: the Potency was 3.7 µM (active).

For `CCOc1ccccc1-c1nc(CN2CCC(C(=O)N3CCOCC3)CC2)c(C)o1`, the Potency is 11.7 µM (active).

With `Oc1ccccc1-c1cc(-c2ccc(Cl)cc2)n[nH]1`, the Potency result was “inactive”.

`COc1ccccc1C(=O)NC(=S)NC12CC3CC(CC(C3)C1)C2`: the Potency entry is “inactive”.

Turning to `COc1cccc(CNS(=O)(=O)c2ccc3c(c2)CC(C)N3C(C)=O)c1` (stereo not drawn), the Potency was 10.4 µM (active).

On to `Cc1ccc(S(=O)(=O)N2CCC(C(=O)NCC3CCCO3)CC2)cc1` (stereo not drawn), for which the Potency entry was “inactive”.

For the compound `Nn1c(SCC(=O)Nc2nccs2)nnc1-c1ccco1`, the Potency result is “inactive”.

As to `COc1ccccc1CNC(=O)CCCN1C(=O)NC2(CCCC2)C1=O`, the Potency entry is “inactive”.

For the compound `CCOC(=O)N1CCN(S(=O)(=O)c2ccc(-n3cnnn3)cc2)CC1`, the Potency entry was “inactive”.

Consider `COc1ccc(C)cc1N(CC(=O)NC(C)c1ccccc1)S(C)(=O)=O` (stereo not drawn), for which the Potency result was “inactive”.

Turning to `O=C(NCCS(=O)(=O)N1CCN(c2ccccc2)CC1)c1ccco1`, the Potency result is “inactive”.

With `COc1cccc(NC(=O)Cn2c3ccccc3c3nc4n(c(=O)c32)CCS4)c1`, the Potency result was “inactive”.

`CC(=O)N(Cc1cc(=O)[nH]c2ccccc12)c1ccc(C)cc1C`: the Potency entry is “inactive”.

As to `COc1ccccc1OCCNC(=O)C(CCSC)NC(=O)COc1ccccc1` (stereo not drawn), the Potency entry is “inactive”.

As for `CC1=CCC2C(=O)N(c3cccc(C(=O)NC(C)c4ccccc4)c3)C(=O)C2C1` (stereo not drawn), the Potency entry is “inactive”.

In the case of `CS(=O)(=O)c1ccc2nc(NC(=O)c3ccc(N4CCCC4=O)cc3)sc2c1`, the Potency result was “inactive”.

In the case of `COCCN1CCn2c(nc3cc(NS(C)(=O)=O)ccc32)C1`, the Potency entry was “inactive”.

As to `O=C(Nc1ccccc1Cl)NC1(C(=O)N2CCOCC2)CCCCC1`, the Potency result is “inactive”.

With `Cc1ccc(NC(=S)N2CCCC(c3ccccc3)=N2)cc1`, the Potency result is “inactive”.
